In all, about 2,400 compounds went through this assay and about 180 (7.5%) were called active. This excerpt belongs to a sample that is enriched for actives. Values without a mark were called inactive.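 How the source made its calls: active means readout below zero, meaning a drop past 3 SD under the dofetilide-free negative control mean; inactive means the rest.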

The target of the experiment is Potassium voltage-gated channel subfamily KQT member 2 (Rattus norvegicus) (UniProt O88943). As to the kind of experiment: KCNQ2 blockade in CHO cells – cell-based, FluxOR thallium flux, counter-screen for hERG block protector project, confirmation (AID 1946). Conditions: FluxOR thallium flux fluorescence, at 10 µM, stronger effect = lower value, zero marks the 3-SD hit cutoff. A general note: The purpose of a counterscreen is to sort out artefacts and off-target activity.
Potassium voltage-gated channel subfamily KQT member 2 (Rattus norvegicus), sequence (O88943 whole entry, looked up): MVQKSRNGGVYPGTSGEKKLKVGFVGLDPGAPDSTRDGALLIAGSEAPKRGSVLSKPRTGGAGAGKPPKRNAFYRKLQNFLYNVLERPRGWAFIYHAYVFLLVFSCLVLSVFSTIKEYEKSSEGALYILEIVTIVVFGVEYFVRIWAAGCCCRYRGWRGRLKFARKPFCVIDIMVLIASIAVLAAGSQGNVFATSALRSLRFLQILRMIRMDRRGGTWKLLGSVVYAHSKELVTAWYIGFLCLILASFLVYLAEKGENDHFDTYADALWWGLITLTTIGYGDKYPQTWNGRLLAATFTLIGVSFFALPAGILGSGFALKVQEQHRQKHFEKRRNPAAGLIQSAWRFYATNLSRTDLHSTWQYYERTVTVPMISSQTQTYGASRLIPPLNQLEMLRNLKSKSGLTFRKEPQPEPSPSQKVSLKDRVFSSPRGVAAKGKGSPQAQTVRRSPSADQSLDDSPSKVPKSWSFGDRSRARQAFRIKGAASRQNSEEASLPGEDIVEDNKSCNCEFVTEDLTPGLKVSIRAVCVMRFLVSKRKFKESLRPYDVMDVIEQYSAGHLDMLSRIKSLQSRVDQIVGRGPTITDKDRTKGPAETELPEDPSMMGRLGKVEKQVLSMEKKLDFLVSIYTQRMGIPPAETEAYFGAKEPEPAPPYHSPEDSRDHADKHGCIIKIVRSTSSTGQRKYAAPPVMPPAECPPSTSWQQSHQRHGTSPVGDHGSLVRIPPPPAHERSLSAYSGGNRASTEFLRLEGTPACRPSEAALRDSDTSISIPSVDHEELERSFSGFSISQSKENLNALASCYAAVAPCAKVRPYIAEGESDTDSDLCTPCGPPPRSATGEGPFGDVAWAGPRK
With `CCOC(=O)N1CCC(N2C(=O)c3ccccc3C2Nc2cccnc2)CC1` (centres undefined), the activity change vs negative control was 27.6%.
The result for `Cc1ccc(Nc2cc(C)nn2-c2nc(C)cc(=O)[nH]2)cc1` reads 83.1%.
In the case of `CCOC(=O)c1c(NC(=O)CN2CCN(C(=O)c3ccco3)CC2)sc2c1CCCC2`, the activity change vs negative control is 39%.
As for `CCCCNC(=S)NNC(=O)c1ccc2c(c1)OCO2`, the figure is -2.9% (active).
The result for `O=C(CS(=O)(=O)Cc1ccccc1)Nc1ccc(Cl)cn1` reads 7.9%.
The result for `c1ccc(CCCNc2ncnc3nc[nH]c23)cc1` reads 61.8%; that for `COC(=O)c1ccc(/C=C/c2ccc3cccc(OC)c3n2)cc1`, -0.2% (active).
In the case of `COC(=O)c1ccc(CSc2ncnc3sc(C)c(C)c23)o1`, the activity change vs negative control was 23%.
`CC(C)(C)c1cc(-c2n[nH]c(=S)n2-c2ccccc2F)n[nH]1`: the activity change vs negative control was 39.3%.
The result for `Cc1ccc(-n2ncc3c2CCCC3NC(=O)c2csnn2)cc1C` (centres undefined) reads -1.1% (active); that for `CCN(CC)c1ccc(NC(=S)NC(=O)c2cccs2)cc1`, 18.4%.
As for `Cn1c(=O)cc(-c2ccccc2)c2ccccc21`, the figure is 2.7%; as for `O=S(=O)(NC(=S)NC1CCCCC1)c1ccc(Cl)cc1`, 34.4%; as for `CS(=O)(=O)N1CCC(C(=O)Nc2c(F)cccc2F)CC1`, 16.7%.
As for `Cc1ccc(-c2nc3ccccc3c(=O)n2O)cc1`, the figure is 29.3%.
For the molecule `CCOC(=O)Cc1csc(NC(=S)NC(=O)c2ccccc2C)n1`, the activity change vs negative control is 26.3%.
As for `CCC1(c2ccc(Cl)cc2)NC(=S)N(c2ccc(C)c(C)c2)N1` (centres undefined), the figure is 124%; as for `CCCCCC(=O)NNC(=S)NC(=O)c1ccc([N+](=O)[O-])cc1`, -10.1% (active).
For `COc1ccccc1CC(=O)Nc1ccc(OC)c(OC)c1`, the activity change vs negative control is 9.2%.
As for `CCOC(=O)NC(=S)Nc1ccc(C(C)(C)C)cc1`, the figure is 30.4%.
As for `CNC(=S)Nc1sc2c(c1C(=O)OC)CCC2`, the figure is 31.9%.
Regarding `C/C(=N\Nc1nc(C)c(C)s1)c1ccc([N+](=O)[O-])cc1`, the activity change vs negative control was 31.5%.
Consider `CSc1ccc(S(=O)(=O)N2CCC(C(=O)Nc3ccccc3C(F)(F)F)CC2)cc1`, for which the activity change vs negative control was -0.2% (active).
In the case of `O=C(NC(=S)N1CCc2ccccc21)c1ccccc1Br`, the activity change vs negative control was 126%.
The result for `c1ccc(Cn2ncc3c(N4CCN(C(c5ccccc5)c5ccccc5)CC4)ncnc32)cc1` reads -7.5% (active); that for `COc1ccc(NC(=O)C(=O)NNC(=O)COc2ccc(Cl)cc2)c(OC)c1`, 38.6%; that for `Cc1nn(Cc2ccccc2)c2c1C(c1cccnc1)C(C#N)=C(N)O2` (centres undefined), 12.9%.
As for `COc1cc(C2NC(=O)NC(C)=C2C(=O)OCC2CCCCC2)ccc1O` (centres undefined), the figure is 7.4%; as for `CCOC(=O)C1=C(N)Oc2cc(O)ccc2C1c1cccnc1` (centres undefined), -1.7% (active).
As for `Cc1cc(-c2csc3nc[nH]c(=S)c23)cc(C)c1C`, the figure is 55.1%; as for `Cc1snnc1C(=O)NC(=S)Nc1ccccc1`, 53.9%; as for `CC[C@@H](C(=O)[C@@H](C)[C@@H](O)[C@H](C)CCc1ccc(C)c(O)c1C(=O)O)[C@H]1O[C@](CC)([C@H]2CC[C@](O)(CC)[C@H](C)O2)C[C@@H]1C`, 169%.
As for `CSC(=S)N/N=C(\C)c1ccccc1`, the activity change vs negative control is 64.1%.
As for `COc1ccccc1C(=O)Nc1ccc(C(=O)N2CCCC2)cc1`, the figure is 14.7%.
The result for `Cc1ccc(S(=O)(=O)NC(=S)NC2CCCCC2)cc1` reads 19.8%.
As to `CC(=O)c1c(NC(=O)c2ccccc2)[nH]c(-c2ccccc2)nc1=S`, the activity change vs negative control was 30.6%.
As to `COc1cccc(C=Nc2cc(C)cc(C)c2)c1O`, the activity change vs negative control is 39.5%.
As for `CN1CCN(S(=O)(=O)c2cccc(S(=O)(=O)c3ccc(Cl)cc3)c2)CC1`, the figure is 13.6%; as for `Cc1ccc(NC(=O)CN2C(=O)S/C(=C\c3ccc(-c4cccc(C(=O)O)c4C)o3)C2=O)cc1`, -4% (active).
The result for `Cn1nnnc1SCC(=O)NC1CCCc2ccccc21` (centres undefined) reads -7.8% (active).
As for `COc1cccc(CN(C)CC2CCCN(CCc3ccc(Cl)cc3)C2)c1OC` (centres undefined), the figure is -3.8% (active); as for `Cc1cccc(C(=O)NNC(=S)NC(=O)c2ccccc2)c1`, 26.9%; as for `Nc1nonc1-n1nnc(C(=O)N/N=C/c2cccc(Cl)c2Cl)c1CN1CCCC1`, 5.3%.
For `Cc1ccc(C(=O)Nc2nc3ccccc3c(=O)s2)cc1`, the activity change vs negative control was 22.4%.
As for `CC(=O)c1c(N2CCN(Cc3ccccc3)CC2)[nH]c(-c2ccccc2)nc1=S`, the figure is 50.5%.
As for `CC(C)OC(=O)c1c(NC(=O)c2ccco2)sc2c1CCCCC2`, the figure is 3.9%; as for `O=C(COc1ccc(Cl)cc1Cl)Nc1cccnc1`, 11%; as for `CCOC(=O)C1=NN(C(=O)c2cccc(Br)c2)C(O)(C(C)(C)C)C1` (centres undefined), 111%.
As to `COc1ccccc1NC(=O)C1CCCN1C(=O)Nc1ccc(F)cc1` (centres undefined), the activity change vs negative control is 1.7%.
For `Cc1cc(C)c2nc(NC(=O)CN3C(=O)NC4(CCCC4)C3=O)sc2c1`, the activity change vs negative control is 18.8%.
Regarding `Cc1cc(C)nc(NS(=O)(=O)c2ccc(NC(=O)Cc3ccccc3)cc2)n1`, the activity change vs negative control was 12.6%.
The result for `CN(C)CCCN=C(NO)c1ccc(Cl)cc1Cl` reads 6.6%; that for `CCN1C(=O)/C(=C/c2ccc(C)s2)NC1=S`, 65.6%; that for `O=C(NC(=S)Nc1cc(C(F)(F)F)ccc1Cl)c1ccccc1`, 8.2%.
As for `CC(C)C(=O)Nc1cccc(C(=O)Nc2ccccc2C(=O)O)c1`, the activity change vs negative control is 13.7%.
The result for `COc1ccccc1C1C(C(=O)c2ccc(C)o2)=C(O)C(=O)N1c1cc(C)on1` (centres undefined) reads 14.4%; that for `CCC(=O)N1CCN(c2nc(CC)nc3sc4c(c23)CCCC4)CC1`, -20.7% (active).
The result for `O=C(CCc1ccccc1)Nc1nnc(-c2ccccn2)o1` reads -2.9% (active); that for `CC1CCN(S(=O)(=O)c2ccc3nc(N4CCN(c5ccccc5)CC4)ccc3c2)CC1`, 4.3%; that for `O=C(Nc1ccc(N2CCOCC2)cc1)c1ccc(S(=O)(=O)N2CCCCC2)cc1`, 10.5%.
As for `COc1ccc(-n2c(O)c(/C=C3\C=Nc4ccccc43)c(=O)[nH]c2=O)cc1`, the figure is -8.7% (active); as for `CCCn1c(=S)[nH]c2sc3c(c2c1=O)CCCC3`, 95%; as for `S=c1[nH]cnc2scc(-c3ccccc3)c12`, 74.3%.
On to `CCn1cc(C(=O)NCCN(C)C)c(=O)c2cc(F)c(N3CCN(C)CC3)cc21`, for which the activity change vs negative control is -0.9% (active).
As for `O=C(NCc1cccnc1)c1ccc(NS(=O)(=O)c2ccc(F)cc2)cc1`, the figure is 17%; as for `O=C(CNCC1CCCO1)N1CCCCCC1` (centres undefined), 8.2%.
The result for `Cc1cccc(NC(=O)C(=O)NNC(=O)c2ccc(C(C)(C)C)cc2)c1` reads 134%.
As for `O=C(NC(=S)NCCc1ccccc1)c1cccc(Cl)c1`, the figure is 5.4%; as for `C/C(=N\NC(N)=S)c1cccnc1`, -3.2% (active).
